# From the supplement of paper PMC9925115
# ± gives the uncertainty stated by the source.
# Tested on: FLX1
# Experiment: cell viability z-score within plate (CellTiter-Glo), mean of 3 biological replicates; higher = higher viability relative to plate (less growth inhibition)
# Conditions: 2 µM; time (hr): 120
# Method: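 FLX1 fibrolamellar carcinoma cells (DNAJB1-PRKACA fusion), 600 cells/well in 384-well plates, treated with a Selleck kinase inhibitor library (L1200) at 2 uM for 5 days (120 hr); viability by CellTiter-Glo. A z-score was computed within each plate and averaged over three biological replicates.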
row,SMILES,cell viability z-score within plate
1,Nc1nc(N)c(N=O)c(OCC2CCCCC2)n1,0.662 ± 0.19
2,C#Cc1cccc(Nc2ncnc3cc4c(cc23)OCCOCCOCCO4)c1 [Icotinib],0.676 ± 0.52
3,C[C@@H]1COC(Nc2ccc3ncnc(Nc4ccc(OCc5nccs5)c(Cl)c4)c3c2)=N1 [Varlitinib],0.0259 ± 0.81
4,CNC(=O)c1ccccc1Sc1ccc2c(/C=C/c3ccccn3)n[nH]c2c1 [Axitinib],0.834 ± 0.44
5,Cc1ccc(NC(=O)c2cccc(N(C)C)c2)cc1NC(=O)c1ccc(O)cc1,-0.188 ± 0.87
6,O=C(NCc1cccc(O)c1)Nc1nc(-c2ccncc2)cs1,0.289 ± 0.42
7,Cc1cc(C(=O)NOCCO)c(Nc2ccc(I)cc2F)n(C)c1=O,0.132 ± 0.35
8,CC1=C(C(=O)Nc2cc3cn[nH]c3cc2F)C(c2ccc(C(F)(F)F)cc2)CC(=O)N1 (centres undefined),1.02 ± 0.74
9,O=C1Nc2ccc(I)cc2/C1=C/c1cc(Br)c(O)c(Br)c1,1.53 ± 0.35
10,"Cc1[nH]c(/C=C2\C(=O)Nc3ccccc32)c(C)c1CCC(=O)O [Orantinib (TSU-68, SU6668)]",0.388 ± 0.61
11,NC(=O)Nc1cc(-c2cccc(F)c2)sc1C(=O)N[C@H]1CCCNC1,0.408 ± 0.47
12,CC(=O)Nc1nc(C)c(-c2ccc(Cl)c(S(=O)(=O)NCCO)c2)s1,-0.0789 ± 0.1
13,CCN1CCN(Cc2ccc(-c3cc4c(N[C@H](C)c5ccccc5)ncnc4[nH]3)cc2)CC1,0.278 ± 0.61
14,CO[C@H]1C[C@@H]2CC[C@@H](C)[C@@](O)(O2)C(=O)C(=O)N2CCCC[C@H]2C(=O)O[C@H]([C@H](C)C[C@@H]2CC[C@@H](O)[C@H](OC)C2)CC(=O)[C@H](C)/C=C(\C)[C@@H](O)[C@@H](OC)C(=O)[C@H](C)C[C@H](C)/C=C/C=C/C=C/1C [Rapamycin (Sirolimus)],0.422 ± 0.17
